# Assay outcomes as filed in PubChem.
# EWS-Fli block: EWS/Fli transcriptional activity inhibition | A673 NR0B1-luciferase reporter, viability-normalised | inhibition, % at 12.6 µM | 0.67% of 350,000 active | AID 651661;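 active = mean inhibition of at least 50% after viability correction, with every replicate also passing that limit; inconclusive = mean reaches 50% but only one of two replicates passes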;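 note: firefly luciferase signal divided by Alamar Blue viability fluorescence both relative to DMSO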
# LGR2 inh: Drosophila LGR2 receptor signaling inhibition; HEK293 LGR2, CRE-luciferase, bursicon-stimulated, 4 h; inhibition, % at 9.99 µM; 0.35% of 380,000 active; AID 720647;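 active = drop in luminescence signal, shown as inhibition above about 50% in the replicate tests, limit read from the data, passing the limit was not always enough; inconclusive = probably only some replicates passing the limit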;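 note: agonist challenge used bursicon conditioned medium at about half maximal strength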
# PAX8 inh HTS: lowers PAX8-driven luciferase in RMG-I cells | RMG-I TPO-luciferase reporter, SteadyGlo, 24 h | inhibition, % at 12.6 µM | 1.2% of 360,000 active | AID 652154;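 active = mean replicate inhibition at least 60% with every replicate also reaching 60%; inconclusive = only one of the two criteria is met; inactive = mean below 60% and not all replicates reaching 60%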;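 note: luciferase light reporting Pax8 driven TPO promoter activity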
# TROY signal inh: inhibitors of TROY-dependent NF-kB signaling; inhibition, % at 10 µM; 0.98% of 360,000 active; AID 1347056; Q293 LMP1-TROYcd NF-kB luciferase reporter, 4 h;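 active = compounds whose plate-normalised and pattern-corrected inhibition of the luciferase reporter signal at the single screening dose is 50% or more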
# EBV LMP1 NFkB: reduces LMP1-driven NF-kappaB luciferase signal. LMP1-induced NF-kappaB luciferase reporter cells, luminescence. inhibition, % at 12.5 µM. 0.69% of 350,000 active. AID 504558; in the data active = inhibition above about 41%; inconclusive = no clear call, values can overlap the other calls
# TWEAK-Fn14 inh: blocks TWEAK-Fn14 interaction in a reporter cell assay; TWEAK-stimulated Fn14 reporter cells, luciferase luminescence, 8 h; inhibition, % at 10 µM; 2% of 360,000 active; AID 1159606; in the data active = inhibition above about 50%
# Numbers stand for hits; - = inactive; ? = inconclusive; . = no result given. Sampled rows, rich in hits. Any-hit rate of the full collection: about 3.1%.
SMILES,EWS-Fli block,LGR2 inh,PAX8 inh HTS,TROY signal inh,EBV LMP1 NFkB,TWEAK-Fn14 inh
CCCCOC(=O)c1ccc(NC(=S)N2CCN(c3ncc4c(=O)c(C(=O)O)cn(CC)c4n3)CC2)cc1,-,-,-,-,-,63
O=C(CCN1CCC(c2ccccc2)C1)c1ccccc1 (stereo unspecified),-,-,.,-,-,-
COc1ccc2c3c(n(C)c2c1)[C@@H](CO)N(Cc1nccs1)CC31CCN(C(C)=O)CC1,-,-,.,.,.,.
O=C1CN(S(=O)(=O)Cc2ccccc2)C[C@H]2[C@H](c3ccc(C#CCC4CCCC4)cc3)[C@@H](CO)N12,-,-,-,.,.,.
CC(=O)Nc1cccc(Oc2ncnc3scc(-c4ccc(C)cc4)c23)c1,-,-,-,-,-,-
COc1cc(/C=N/NC(=O)c2ccc(N)cc2)ccc1OC(=O)c1cccc(C)c1,.,-,-,52.6,-,-
C[C@@H]1CCCCO[C@@H](CN(C)Cc2ccc(C(F)(F)F)cc2)[C@@H](C)CN([C@H](C)CO)C(=O)c2cc(NC(=O)c3ccccc3)ccc2O1,-,-,-,.,.,.
C[C@@H]1CCCCO[C@H](CN(C)Cc2ccc(C(F)(F)F)cc2)[C@@H](C)CN([C@@H](C)CO)C(=O)c2cc(NC(=O)Nc3ccccc3)ccc2O1,69,-,-,.,.,.
Cc1noc(C)c1NC(=O)Nc1cccc2c1O[C@@H](CN(C)C)[C@H](C)CN([C@@H](C)CO)C2=O,-,-,-,.,.,.
C[C@@H]1CN([C@H](C)CO)C(=O)Cc2cc(NC(=O)Nc3ccccc3)ccc2O[C@@H]1CN(C)Cc1ccc(C(=O)O)cc1,-,.,-,.,.,.
COc1ccc2c3c([nH]c2c1)[C@H](CO)N(Cc1ccccn1)CC31CN(C(=O)c2ccccn2)C1,-,-,-,.,.,.
C[C@H](O)C#Cc1cnc2c(c1)C(=O)N([C@H](C)CO)C[C@H](C)[C@@H](CN(C)Cc1ccccn1)O2,-,-,.,.,.,.
O=C(COc1ccc(Cl)cc1Cl)OCC(=O)N1CCCc2ccccc21,-,-,-,-,-,-
CSCCC(NS(=O)(=O)c1ccc(Cl)cc1)C(=O)OCC(=O)c1c(C)[nH]c2ccccc12 (stereo unspecified),.,-,-,81.9,-,61.5
Cc1ccc(C(=O)CC(=O)c2ccccc2C)c(O)c1,-,-,-,-,-,-
CC(=O)[C@H]1CC[C@H]2[C@@H]3C[C@H](C)C4=CC(=O)CC[C@]4(C)[C@H]3[C@@H](O)C[C@]12C,-,-,-,-,57.4,-
COc1ccc(S(=O)(=O)Nc2ccc3c(c2)CC(=O)N([C@H](C)CO)C[C@H](C)[C@@H](CN(C)C(=O)Nc2ccc4c(c2)OCO4)O3)cc1,-,-,-,.,.,.
O=C(C[C@@H]1C[C@H]2c3cc(NC(=O)C4CCC4)ccc3O[C@H]2[C@@H](CO)O1)NCc1cc(F)ccc1F,-,-,-,.,.,.
COc1cc(/C=N/O)ccc1Oc1ccc([N+](=O)[O-])cc1[N+](=O)[O-],-,-,-,-,-,-
CCO[C@H]1OC(C(=O)N2CCN(Cc3ccccc3)CC2)=C[C@@H](c2ccc(C(F)(F)F)cc2)[C@@H]1CCCO,-,-,90.1,-,-,-
O=S(=O)(Cc1ccccc1)N1CC2(C1)[C@H](c1ccccc1)[C@@H](CO)N2CC1CCOCC1,-,-,-,.,.,.
CC(=O)c1ccc(NC(=O)Nc2ccc3c(c2)N(C)C(=O)CS3)cc1,.,.,-,-,-,72
C[C@@H]1CN([C@H](C)CO)C(=O)c2cc(NC(=O)Nc3ccc(C(F)(F)F)cc3)ccc2O[C@@H](C)CCCCO[C@H]1CN(C)S(=O)(=O)c1cccs1,-,-,71,.,.,.
FC(F)(F)c1ccc(-c2csc(-c3ccno3)n2)cc1,-,-,-,-,-,-
COc1ccc(S(=O)(=O)N(C)C[C@@H]2Oc3cc(C#CC4CC4)ccc3S(=O)(=O)N([C@H](C)CO)C[C@H]2C)cc1,-,-,.,.,.,.
SMILES,EWS-Fli block,LGR2 inh,PAX8 inh HTS,TROY signal inh,EBV LMP1 NFkB,TWEAK-Fn14 inh
COC(=O)c1ccc(NC(=O)c2cccc(N3C(=O)CCC3=O)c2)cc1,-,-,-,-,-,-
COc1ccc(/C=C/C(=O)c2cc(F)ccc2OC(=O)c2ccccc2)cc1OC,.,.,77,-,-,-
COc1ccc(C2C(C(=O)Nc3cccc(OC)c3)c3ccccc3C(=O)N2C)cc1 (stereo unspecified),-,-,-,-,-,-
Cc1cccc(C)c1OCCOC(=O)c1cccc(S(=O)(=O)N2CCOCC2)c1,-,-,-,-,-,-
Cn1cnc([N+](=O)[O-])c1Oc1cccc2ccccc12,.,-,-,-,-,50
COc1ccccc1N1CCN(C(=O)CSc2ncccc2-c2nc3ccccc3[nH]2)CC1,.,-,.,-,-,56
CC1(C(=O)Nc2cccc(Oc3ccccc3)c2)Cc2c(-c3ccccc3)ccnc2O1 (stereo unspecified),-,-,-,-,.,-
CN(CCCC(=O)N1CCCC(C(N)=O)C1)S(=O)(=O)c1ccc(F)cc1 (stereo unspecified),-,-,-,-,-,68
O=C(Cn1cnc2c(nnn2-c2ccccc2)c1=O)NCc1ccco1,-,-,-,-,87,-
COc1ccc2c3c(n(C)c2c1)[C@H](CO)N(CC1CCOCC1)CC31CCN(Cc2nccs2)CC1,-,-,.,.,.,.
C[C@@H]1CN([C@@H](C)CO)C(=O)Cc2cc(NS(=O)(=O)c3ccc(Cl)cc3)ccc2O[C@H]1CN(C)S(=O)(=O)c1cn(C)cn1,-,-,.,.,.,.
Clc1ccc(-c2cn3nc4c(nc3n2)CCCC4)cc1,.,.,.,-,50.1,-
C[C@H]1CCCCO[C@@H](CN(C)S(=O)(=O)c2ccccc2)[C@@H](C)CN([C@@H](C)CO)C(=O)c2cc(NC(=O)Nc3ccc(C(F)(F)F)cc3)ccc2O1,-,-,76,.,.,.
Cc1cccc(OCC(=O)Nc2ccccc2N2CCCCC2)c1,.,.,-,-,-,-
C[C@@H]1CN([C@H](C)CO)C(=O)c2cc(NC(=O)Nc3ccc(C(F)(F)F)cc3)ccc2O[C@@H](C)CCCCO[C@@H]1CN(C)S(=O)(=O)c1ccccc1,-,-,-,.,.,.
COc1ccc(Br)c(Cn2c(C)c(C(=O)NCc3ccccc3C(F)(F)F)sc2=O)c1,-,-,-,69.1,.,-
CC(C)NC(=O)N(C)C[C@H]1Oc2ncc(C#CC3CC3)cc2C(=O)N([C@@H](C)CO)C[C@@H]1C,-,-,-,.,.,.
Cc1ccc(C2=NN=C(NC(=O)CSc3nc(C)cc(C)n3)SC2)cc1,?,-,76.0,.,.,.
Cc1ccccc1C(=O)NCCCNC(=O)c1cnccn1,-,-,-,-,-,-
O=C(Nc1ccccc1)c1ccccc1NS(=O)(=O)c1ccc(Cl)s1,.,.,.,63,-,-
C#CCCc1ccccc1/C=[N+](/C)[O-],-,-,-,-,-,51
COc1ccc(C(=O)N/N=C/c2cc(Br)ccc2O)cc1OC,-,-,82.5,-,-,-
C#CCN(C[C@@H]1[C@@H](OC(=O)NCCCCCC)[C@@H](OC(=O)NCCCCCC)Cn2c(=O)ccc(=O)n21)S(=O)(=O)c1ccc(C)cc1,67,?,113,88,90,106
Clc1ccc(-c2nnc(NC3=NCCCCC3)o2)cc1,.,.,.,66,46,93
Cc1ccc(C(=O)Nc2ccc(C)c(S(=O)(=O)Nc3ccccc3Cl)c2)s1,-,-,-,-,-,-
C[C@@H]1CN([C@H](C)CO)C(=O)Cc2cc(NC(=O)Cn3cnnn3)ccc2O[C@@H]1CN(C)Cc1ccc(C(=O)O)cc1,-,-,.,.,.,.
